In the library only some 1.4% were active in any assay of this set; here they are far more common.
APOBEC3A inh = inhibitors of human APOBEC3A DNA deaminase. recombinant A3A, FAM/TAMRA ssDNA deamination fluorescence. AID 493011. 0.41% of 330,000 active. inhibition, % at 20 µM. P31941;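 active = at least 40% inhibition at 20 µM here, with at most 30% in a related deaminase screen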;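 also: plate controls were A3A with DMSO for no effect and wells lacking A3A enzyme for full effect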
NPR2 activator = GC-B (human) receptor activation | HEK293-GC-B cells, CNP EC30, cGMP TR-FRET; 0% at EC30 CNP, 100% saturating CNP | AID 1920062 | 0.11% of 370,000 active | P20594 | activation, % at 10 µM;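 active = activation at 10 µM reaching about 35% in either raw or pattern-adjusted values, limit read from the data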
GC-A act = GC-A (human) enzyme activation | P16066 | HEK293 GC-A cells, cGMP TR-FRET, EC30 ANP; 0% at EC30 ANP, 100% saturating ANP | activation, % at 10 µM | 0.14% of 370,000 active | AID 1671463; in the data active = activation above about 40%
A3G deaminase = blocks human APOBEC3G single-stranded DNA deamination; Q9HC16; recombinant A3G, ssDNA deamination FAM/TAMRA fluorescence; inhibition, % at 20 µM; 0.28% of 330,000 active;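 active = inhibition of at least 40% at 20 µM, with no more than 30% in the related APOBEC3A deaminase screen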;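 also: plate controls were DMSO wells with A3G for no effect and wells lacking A3G enzyme for full effect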
Target sequence (Q9HC16 whole entry, looked up): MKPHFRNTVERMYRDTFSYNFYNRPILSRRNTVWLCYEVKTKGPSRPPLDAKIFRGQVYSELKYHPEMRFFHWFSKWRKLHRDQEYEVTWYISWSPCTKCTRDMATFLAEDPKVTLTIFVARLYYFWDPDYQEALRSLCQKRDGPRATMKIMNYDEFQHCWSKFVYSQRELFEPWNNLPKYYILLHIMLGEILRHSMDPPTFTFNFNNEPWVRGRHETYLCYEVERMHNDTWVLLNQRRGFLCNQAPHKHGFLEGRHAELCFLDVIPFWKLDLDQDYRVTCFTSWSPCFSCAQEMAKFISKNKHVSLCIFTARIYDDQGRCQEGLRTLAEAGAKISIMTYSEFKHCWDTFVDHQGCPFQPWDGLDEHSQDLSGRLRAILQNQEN
FAS TE block = FAS thioesterase (human) inhibition; P49327; recombinant FAS-TE, OMFH fluorogenic substrate, fluorescence endpoint; inhibition, % at 15 µM; 0.67% of 360,000 active;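 active = compounds whose normalised, plate-corrected inhibition of enzyme fluorescence in the single-dose primary screen is 50% or more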;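 also: 0% = DMSO with enzyme and 100% = substrate without enzyme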
A3G conf = confirmation of human APOBEC3G DNA deaminase inhibitors. shares compounds with A3G deaminase. recombinant A3G ssDNA deaminase, UDG/FAM-TAMRA fluorescence. inhibition, % at 20 µM. 72% of 890 active;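 active = inhibition reaching a set limit in any replicate at 20 µM, the limit being 80% of the first screen's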
UDG A3G counter = E. coli UDG inhibition in APOBEC3G counter-screen; shares compounds with A3G deaminase; UDG counterscreen, FAM/TAMRA oligo fluorescence; inhibition, % at 20 µM; 710 tested, under 10 active; AID 504715;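 active = compounds giving 40% or more inhibition at 20 µM in any one of the three replicates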;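 also: plate controls were DMSO wells with UDG and oligo for no effect and DMSO wells lacking both for full effect; inhibitors lower the FAM signal released by uracil excision and alkaline cleavage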
Target sequence (P12295 whole entry, looked up): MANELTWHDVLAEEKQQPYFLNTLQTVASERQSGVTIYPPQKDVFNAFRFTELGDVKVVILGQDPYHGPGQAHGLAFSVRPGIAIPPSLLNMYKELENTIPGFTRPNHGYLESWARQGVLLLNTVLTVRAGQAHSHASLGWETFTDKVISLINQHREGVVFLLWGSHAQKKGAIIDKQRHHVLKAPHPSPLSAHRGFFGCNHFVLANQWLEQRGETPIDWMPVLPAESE
Starred values were filed as active, the others as inactive; . = no result given.

SMILES	APOBEC3A inh	NPR2 activator	GC-A act	A3G deaminase	FAS TE block	A3G conf	UDG A3G counter
Cc1sc(NC(=O)c2ccccc2)c(C(=O)c2ccccc2)c1C	2	-4	3	50*	14	37*	-3
COC(=O)[C@]12C[C@H](CC(=O)N3CCN(C(=O)C4CC4)CC3)C(=O)N(Cc3ccc(Cl)cc3Cl)C1=C[C@H](C1CCCC1)O[C@@H]2C	.	-18	-27	.	.	.	.
Cc1ccc(N=Cc2cccc(O)c2O)c(C)c1	5	5	1	75*	-8	31*	.
COc1ccc(NC(=O)CN2C(=O)/C(=C3\SC(=S)N(CCC(=O)O)C3=O)c3ccccc32)cc1	-1	.	.	53*	-1	71*	5
COc1cc(N2C(=O)C=CC2=O)c(OC)cc1Cl	-2	-18	-30	43*	0	54*	-1
O=C(CSc1nnc(-c2ccccc2)n1-c1ccc(Cl)cc1)Nc1cccc2ccccc12	.	-12	-15	.	.	.	.
Nc1nc2ccccc2[nH]1	1	3	1	0	-6	.	.
COc1nc(OC)nc(N2CCC(C(=O)NCc3cccc(OC)c3OC)CC2)n1	.	4	1	.	.	.	.
CCn1c(-c2cccc(Br)c2)n[nH]c1=S	1	1	0	47*	-9	63*	3
S=c1[nH]c2ccc(Cl)cc2[nH]1	-1	-2	1	41*	-3	81*	-3
Cc1cc(N2CCNC[C@H]2C)ccc1N1CCN(Cc2ccccc2)[C@H](C)C1	.	2	0	.	.	.	.
O=c1c2ccccc2sn1-c1ccc(F)cc1	1	9	8	86*	-12	80*	-2
Cc1nc2ccccc2c(=O)[nH]1	-4	-1	1	-8	-10	.	.
Cc1cccc(-c2cccc3c4c([nH]c23)[C@@H]2C[C@H](N(C)C(=O)NC3CCCCC3)[C@H]([C@H](C)O)CN2CC4)c1	.	-1	-5	.	.	.	.
CCCc1cc(=O)oc2c(C)c(OCc3nn[nH]n3)ccc12	0	-5	-10	1	20	.	.
Nn1c(SCC(=O)Nc2cccnc2Cl)nnc1-c1ccccc1	1	.	.	46*	-10	63*	-2
O=c1[nH]c(CS(=O)(=O)c2ccccc2)nc2ccccc12	1	2	5	-5	-4	.	.
CC(=O)NC(c1ccc(C(C)C)cc1)c1c(O)ccc2ccccc12 (stereo not drawn)	-3	-7	47*	3	10	.	.
COc1ccccc1NNC(=O)C(O)(c1ccccc1)c1ccccc1	1	-5	1	56*	-3	-2	.
COC(=O)[C@]12C[C@H](CC(=O)NCC34CC5CC(CC(C5)C3)C4)C(=O)N(Cc3ccccc3)C1=C[C@H](C1CCCC1)O[C@@H]2C	.	-2	-6	.	.	.	.
COc1ccc(NC(=O)c2ccc3c(c2)NC(=O)CS3)cc1S(=O)(=O)Nc1ccc(Br)cc1	3	5	-4	55*	7	30*	-3
CCOC(=O)c1c(NC(=O)c2ccccc2)sc2c1CCc1ccccc1-2	0	0	1	58*	30	16*	-2
COC(=O)[C@]12C[C@H](CC(=O)N3CCOCC3)C(=O)N(Cc3cccc4ccccc34)C1=C[C@H](COCc1ccccc1)O[C@@H]2C	.	-1	-1	.	.	.	.
C[C@@H]1OC(C2CCCCC2)N(C)[C@H]2C[C@H]3c4[nH]c5cccc(-c6cccc(F)c6)c5c4CCN3C(=O)[C@@H]12 (stereo partly drawn)	.	3	0	.	.	.	.
Cc1nc2ccc(Nc3nc4cc(S(=O)(=O)N5CCOCC5)ccc4o3)cc2s1	7	-2	-1	56*	4	47*	3
SMILES	APOBEC3A inh	NPR2 activator	GC-A act	A3G deaminase	FAS TE block	A3G conf	UDG A3G counter
CCn1c(-c2ccc([N+](=O)[O-])cc2)n[nH]c1=S	-2	1	-1	46*	-1	73*	4
Cc1ccc(CN(Cc2ccccc2)C(=S)NCC(=O)NCc2cccnc2)o1	-4	-1	-1	45*	0	7	3
CCNC(=O)COC(=O)CCC(=O)c1ccc(F)cc1	0	1	-1	-5	-8	.	.
O=c1cc(CN2CCN(c3ccc(O)cc3)CC2)nc2scc(-c3ccccc3)n12	16	2	-2	73*	-3	9	.
CCOC(=O)c1ccc(NC(=O)CC2Sc3ncnn3C2=O)cc1 (stereo not drawn)	-3	1	2	42*	-8	50*	1
CC(C)(C)NC(=O)C(c1c[nH]c2ccccc12)N(C(=O)Cn1nnc(-c2ccc(Cl)cc2)n1)c1ccccc1F (stereo not drawn)	1	-2	-6	-3	45	.	.
Cc1ccsc1-c1n[nH]c(=S)n1CC(C)C	-3	2	1	44*	-8	90*	-2
S=c1[nH]nc(COc2ccccc2)n1/N=C/c1ccccn1	-4	-8	0	55*	-12	86*	1
CN(C)C(=O)c1cc(Cl)ccc1Sc1cc(Cl)ccc1Cl	-2	-2	-1	12	5	.	.
CCOC(=O)N1CCN(c2ccnc3cc(Cl)ccc23)CC1	-1	-2	-4	58*	3	-59	-3
COc1ccc(NC(=O)Nc2cccc3c2O[C@H](CN(C)C(=O)Nc2ccccc2)[C@@H](C)CN([C@H](C)CO)C3=O)cc1	-1	4	1	-3	48	.	.
N#Cc1nc(Nc2cc(F)cc(F)c2)c2ncn(CC(F)F)c2n1	1	-9	14	4	14	.	.
COc1ccc(/C=C2\CC3(OC(=O)c4cccc(F)c4)CCCN2C3)cc1 (stereo not drawn)	.	-20	-1	.	.	.	.
CCn1cc(C(=O)NCC(OC)OC)c(=O)c2cc(S(=O)(=O)N3CCC(C)CC3)ccc21	-2	0	5	59*	12	-2	-2
O=C(Cn1cnc2ccccc2c1=O)N1CCN(Cc2ccc(F)cc2)CC1	.	-2	1	.	.	.	.
O=C(CSCc1ccccc1)Nc1cc([N+](=O)[O-])ccc1F	1	8	0	-5	46	.	.
COc1cc(C2Nn3c(nnc3-c3ccccc3OC)S2)ccc1O (stereo not drawn)	-1	1	2	45*	-2	82*	-2
Cc1cc(-c2n[nH]c(=S)n2/N=C/c2cccc(O)c2)n[nH]1	-1	3	-4	49*	-11	82*	-4
COc1cccc(CNC(=O)[C@H]2CCCN2C(=O)[C@H]2CCCN2C(=O)c2ccccc2C(F)(F)F)c1	.	-3	3	.	.	.	.
Nc1nc(-c2ccc3c(c2)OCCO3)cs1	-4	-1	14	-2	0	.	.
NC(=O)c1c(NC(=O)C2CCCO2)sc2c1CCCC2 (stereo not drawn)	5	0	1	40*	-13	26	.
Cc1nn(Cc2ccc(C(=O)O)o2)c(C)c1[N+](=O)[O-]	-1	-4	0	54*	0	7	-1
O=C1OCCC1Sc1nnc(-c2ccc3c(c2)OCO3)o1 (stereo not drawn)	0	-7	28	-6	-5	.	.
O=S(=O)(c1c(F)cccc1F)N1CCCC2CCCCC21 (stereo not drawn)	-1	2	2	53*	21	4	5
Cc1cccc(-c2cccc3c4c([nH]c23)[C@@H]2C[C@H](N(C)C(=O)C3CCCCC3)[C@H]([C@H](C)O)CN2CC4)c1	.	4	-3	.	.	.	.

Screening results: PubChem BioAssay, Sanford-Burnham Center for Chemical Genomics
